HPGD inh = qHTS Assay for Inhibitors of HPGD (15-Hydroxyprostaglandin Dehydrogenase); 15-hydroxyprostaglandin dehydrogenase [NAD(+)] (Homo sapiens), P15428; purified HPGD, NADH fluorescence kinetic, PGE2 substrate; Potency, µM, most hits filed as inhibitors; 150,000 compounds, 4.3% hits; active = well fitted inhibition curve with a large enough effect, not every such curve was filed as active; inconclusive = small, poorly fitted or top-dose-only effect, or another doubt; inactive = no such curve, though single readings can be large or run the other way
Target sequence (P15428 whole entry, looked up): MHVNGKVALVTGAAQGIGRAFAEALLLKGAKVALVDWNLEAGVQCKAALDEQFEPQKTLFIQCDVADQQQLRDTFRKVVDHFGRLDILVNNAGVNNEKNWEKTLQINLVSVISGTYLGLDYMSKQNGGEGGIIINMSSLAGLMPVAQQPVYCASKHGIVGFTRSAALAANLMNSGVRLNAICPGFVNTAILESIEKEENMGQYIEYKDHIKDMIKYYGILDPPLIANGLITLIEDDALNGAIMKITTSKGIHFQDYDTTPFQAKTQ
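NADH formation kinetics: reaction with 30 uM PGE2 and 1 mM NAD+ (final), 20 nM enzyme, Tris-HCl pH 8 with Tween 20, after 15 min compound preincubation at room temperature. Fluorescence change, last versus first of five reads.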
IMPase inh = qHTS Assay for Identifying the Cell-Membrane Permeable IMPase Inhibitors; Inositol monophosphatase 1 (Rattus norvegicus), P97697; CHO-M1 cells, IP1 accumulation, HTRF TR-FRET ratio; inhibition (IP1 accumulation), % at 46.1 µM; 120,000 tested, under 10 active; active = well fitted curve in the direction sought with a large enough effect in the signal ratio, not every such curve was filed as active; inconclusive = small, poorly fitted or top-dose-only effect, or a change in a side signal; inactive = no such curve, though single readings can be large or run the other way; the % refers to the signal ratio;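 note: cells stimulated with carbachol in lithium chloride buffer; higher means more IMPase inhibition seen as more IP1 and lower FRET ratio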
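Carbachol-driven Gq signalling in CHO-M1 cells (2000/well) generates IP1. Compounds that block IMPase raise IP1 and so reduce the FRET signal from Eu-anti-IP1 and d2-IP1 after a 10 min room-temperature lysis.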
IMPase Li inh = qHTS Assay for Identifying the Cell-Membrane Permeable IMPase Inhibitors: Potentiation with Lithium; CHO-M1 cells, IP1 TR-FRET (IP-One), carbachol + lithium; Potency, µM (doses to about 59.4 µM), hits mostly inhibitors; 210,000 compounds, 0.35% hits; AID 1457, 2008;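 note: IP1 builds up when IMPase is blocked and the TR-FRET signal falls; nearly all actives have a fitted effect of over 50% in size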
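Test compounds were applied to CHO-M1 cells previously cultured for 16–30 h at 2000 per well. A small lithium amount accompanied them; after 30 min at 37C, IP1 was quantified by TR-FRET.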
HTT ATP protect = qHTS Multiplex Assay to Identify Dual Action Probes in a Cell Model of Huntington: Cytoprotection (ATP) | PC12 HTT-Q103 induced, cytoprotection, ATP luminescence, 40 h | Potency, µM (highest dose often 56.4 µM), usual class: activators | 230,000 compounds, 0.14% hits; note: nearly all actives have a fitted effect of over 45% in size
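Cells were plated at 1500 per well in phenol red-free DMEM with 5% equine and 5% calf serum. Tebufenozide (100 nM final) and compounds were added, then ATPlite reagent, and luminescence was read.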
HttQ103 aggreg = qHTS Multiplex Assay to Identify Dual Action Probes in a Cell Model of Huntington: Aggregate Formation (GFP) | AID 1688, 2009 | 220,000 compounds, 1.1% hits | Potency, µM (doses to about 46.1 µM), most hits filed as inhibitors | PC12 HttQ103-GFP aggregates, Acumen cytometry, 40 h; note: nearly all actives have a fitted effect of over 60% in size
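Multiplexed with ATP-based cell death, this channel scores GFP aggregates in PC12 cells expressing inducible HTTex1-Q103-GFP. Induction used 100 nM tebufenozide; compounds were tested in concentration series.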
ALDH1A1 block = qHTS Assay for Inhibitors of Aldehyde Dehydrogenase 1 (ALDH1A1). Aldehyde dehydrogenase 1A1 (Homo sapiens), P00352. Potency, µM (top dose mostly 75.3 µM), hits mostly inhibitors. AID 1030, 2008. Purified ALDH1A1, NADH fluorescence, propionaldehyde substrate. 220,000 compounds, 7.3% hits; active = well fitted inhibition curve with a large enough effect, not every such curve was filed as active; inconclusive = small, poorly fitted or top-dose-only effect, or another doubt; inactive = no such curve, though single readings can be large or run the other way
Target sequence (P00352 whole entry, looked up): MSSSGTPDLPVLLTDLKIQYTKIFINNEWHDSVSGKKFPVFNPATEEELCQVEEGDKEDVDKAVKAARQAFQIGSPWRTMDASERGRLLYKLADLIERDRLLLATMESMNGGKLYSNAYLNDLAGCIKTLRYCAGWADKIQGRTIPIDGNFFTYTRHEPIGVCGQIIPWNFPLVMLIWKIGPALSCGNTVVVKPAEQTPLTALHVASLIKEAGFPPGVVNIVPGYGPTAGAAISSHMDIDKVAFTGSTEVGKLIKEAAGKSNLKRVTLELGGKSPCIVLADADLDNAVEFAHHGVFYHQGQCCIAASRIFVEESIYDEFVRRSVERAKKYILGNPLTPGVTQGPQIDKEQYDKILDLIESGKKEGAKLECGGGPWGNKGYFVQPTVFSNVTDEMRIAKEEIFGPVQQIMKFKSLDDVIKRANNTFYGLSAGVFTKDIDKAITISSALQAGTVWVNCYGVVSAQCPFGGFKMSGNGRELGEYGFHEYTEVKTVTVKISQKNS
Numbers stand for hits; - = inactive; ? = inconclusive; . = not tested or not shown; [ ] = dose if it differs, or a comment. Only some compounds are listed: those with a hit (about 9.4% of all), similar ones and a draw of the others. Unless noted, calls come from the whole dose curve; as a rule, active = well fitted curve in the direction sought with a large enough effect; inconclusive = small, poorly fitted or top-dose-only effect, or another doubt; inactive = no such curve, though single readings can be large; an effect the other way counts as inactive or inconclusive.

SMILES	HPGD inh	IMPase inh	IMPase Li inh	HTT ATP protect	HttQ103 aggreg	ALDH1A1 block
CN1CCC2(CCN3CCc4c(oc5ccccc45)C3C2)N(C)C1=O (stereo not drawn)	-	.	-	.	.	-
COC(=O)NC(c1ccccc1)C1(C(=O)OC)C(=O)Cc2ccccc21 (stereo not drawn)	-	.	-	-	.	?
Cn1nc(C(=O)NCc2ccco2)c2ccccc2c1=O	-	.	-	-[10 µM]	-	13µM
CNCC[C@H](Oc1ccccc1OC)c1ccccc1	-	-	-	-	.	-
CCC(Oc1ccccc1)C(=O)NC1CCSC1=O (stereo not drawn)	.	.	?	-[10 µM]	-[9.22 µM]	6.3µM
CC1(C)CC(=O)C=C(NNC(=O)C2CCCCC2)C1	-	-	-	-[10 µM]	-	12.6µM
COC1=C/C(=C/c2c(N)n3nc(-c4ccc(C)cc4)sc3nc2=O)C=CC1=O	.	.	-	-[10 µM]	-[9.22 µM]	1.1µM
Cn1c(N)c(C(=O)Nc2ccccc2F)sc1=S	.	.	.	-[10 µM]	-[9.22 µM]	?
CCOC(=O)c1ccc(-n2c(O)c(/C=N/NC(=O)C3COc4ccccc4O3)c3ccccc3c2=O)cc1 (stereo not drawn)	?	-	-	-[1.9 µM]	18µM	-
CCN(CC)C(=O)c1sc2nc(-c3cccs3)cc(-c3cccs3)c2c1N	.	.	.	-[10 µM]	-[9.22 µM]	20µM
COC(=O)C1=C(C)NC(=O)NC1c1cn(-c2ccccc2)nc1-c1ccc(OC)c(Br)c1 (stereo not drawn)	.	-	.	.	.	.
NCCC[C@@H](CC(=O)N[C@@H]1CCCC[C@H]1C(=O)N[C@H](CC(=O)N[C@@H](CCC(=O)O)CC(=O)O)Cc1ccccc1)NC(=O)C[C@H](CO)NC(=O)[C@@H]1CCCC[C@H]1N	-	.	-	-[1.9 µM]	.	-
O=C(Oc1ccc(N(Cc2cccs2)C2=NS(=O)(=O)c3ccccc32)cc1)c1ccccc1	-	-	-	-	-[9.22 µM]	?
Cc1ccc(C2CCN(C(=O)Nc3ccccc3)C2)cc1 (stereo not drawn)	-	-	-	-	-	-
NCCO	-	.	-	-	.	?
CC(=O)OCOC(=O)CN(CC(=O)OCOC(C)=O)c1ccccc1OCCOc1ccccc1N(CC(=O)OCOC(C)=O)CC(=O)OCOC(C)=O	.	.	-	.	.	-
O=C(CCc1ccccc1)NCCC1=CCCCC1	25µM	.	-	-[0.074 µM]	-	-
CC(=O)c1ccc(O)c(CN(C2CCCCC2)C2CCCCC2)c1O	-	.	-	-[10 µM]	.	-[13.5 µM]
O=C(Nc1cccc2ccccc12)c1nn(C23CC4CC(CC(C4)C2)C3)cc1[N+](=O)[O-]	-	?	-	-	-	?
NS(=O)(=O)c1ccc(N=Nc2ncccc2O)cc1	-	.	-	-[10 µM]	.	-[13.5 µM]
CCOC(=O)/C=C1/N(C)c2ccccc2C1(C)C	.	.	.	-[10 µM]	-[9.22 µM]	.
O=C(CCN1C(=O)C2CC=C(Cl)CC2C1=O)NCc1ccco1 (stereo not drawn)	-	-	-	-[0.074 µM]	-	22.4µM
COc1ccc(NC(=O)CSc2ncc(-c3ccc(Cl)cc3)[nH]2)cc1OC	.	-	.	.	.	.
COc1ccc(CNC(=O)C(c2cccs2)N(Cc2ccco2)C(=O)Cc2cccs2)cc1 (stereo not drawn)	-	-	-	-[10 µM]	?	2µM
CC12CCC(C(=Nc3ccc(N=C4C(=O)C5(C)CCC4C5(C)C)cc3)C1=O)C2(C)C	.	.	.	-[10 µM]	-[9.22 µM]	.
SMILES	HPGD inh	IMPase inh	IMPase Li inh	HTT ATP protect	HttQ103 aggreg	ALDH1A1 block
COc1cc(/C=C2\C(=O)NN(c3ccccc3)C2=O)cc([N+](=O)[O-])c1O	.	.	-	-	-	?
O=C(NNc1ccc([N+](=O)[O-])cc1)C1C2CCCCC21 (stereo not drawn)	-	.	-	.	-	25µM
CC1=C(C(=O)Nc2ccccc2)C(c2ccco2)C(C#N)=C(SCc2ccccc2)N1 (stereo not drawn)	?	-	-	-	-	?
Cc1ccc(C(=O)O)cc1N1C(=O)c2cccc3cc(Br)cc(c23)C1=O	-	?	2.2µM	-	-	-
CC1(C)Cc2c(C#N)c(OCC(=O)c3ccccc3)nc(-c3ccoc3)c2CO1	?	-	-	-	-	0.28µM
O=C(/C=C/c1c(Cl)nc2ccccn12)N1CCCCC1	.	.	-	-	-	11µM
Cc1ccc(O)c(NC(=O)c2nc3nc(C)cc(C(F)F)n3n2)c1	.	-	.	.	.	.
O=C(Cn1nnc(-c2ccc(CN3CCOCC3)cc2)n1)N(c1ccccc1)c1ccccc1	.	.	-	-[10 µM]	?	11µM
O=[N+]([O-])c1ccc(Cl)c2cccnc12	.	.	-	-	-	18µM
Cc1ccc(N(C(=O)c2csnn2)C(C(=O)NC(C)(C)C)c2ccncc2)cc1 (stereo not drawn)	-	-	-	-	-	-
COc1ccc(C(=O)NNc2ccccc2)cc1	-	.	-	-[10 µM]	-	28µM
CO[C@]12C[C@@H](COC(=O)c3cncc(Br)c3)CN(C)[C@@H]1Cc1cn(C)c3cccc2c13	-	.	-	-[1.9 µM]	-	-
Clc1ccccc1-c1nc2nc3ccccc3nc2n1-c1ccc2c(c1)OCO2	-	.	-	.	-	11.2µM
Cc1ccc(Cn2ccsc2=NC(=O)CCl)cc1	.	.	-	-	?	10µM
Cc1cnc(NC(=O)c2ccc(OCC3CCCO3)cc2)s1 (stereo not drawn)	.	.	-	-	-	?
CN(CCc1ccc(Cl)c(Cl)c1)CCN1CCCC1	-	-	?	?	.	-
CCc1nc2ccccc2c(C(=O)OCc2nnc(-c3ccccc3)o2)c1C	20µM	-	-	-	-	?
CC[C@H](C)[C@H](NC(=O)[C@H](C)NC(=O)[C@H](CC(N)=O)NC(=O)[C@H](CCCCN)NC(=O)[C@H](Cc1ccccc1)NC(=O)[C@H](CC(C)C)NC(=O)[C@@H](NC(=O)[C@@H](NC(=O)[C@H](CC(C)C)NC(=O)[C@@H]1CCCN1C(=O)[C@@H](NC(=O)[C@H](CCC(N)=O)NC(=O)[C@H](CO)NC(=O)[C@H](CCCCN)NC(=O)[C@H](CCC(=O)O)NC(=O)[C@H](CO)NC(=O)[C@@H](NC(=O)[C@H](CCSC)NC(=O)[C@H](Cc1ccccc1)NC(=O)CNC(=O)CNC(=O)[C@@H](N)Cc1ccc(O)cc1)[C@@H](C)O)[C@@H](C)O)C(C)C)[C@@H](C)O)C(=O)N[C@H](C(=O)N[C@@H](CCCCN)C(=O)N[C@@H](CC(N)=O)C(=O)N[C@@H](C)C(=O)N[C@@H](Cc1ccc(O)cc1)C(=O)N[C@@H](CCCCN)C(=O)N[C@@H](CCCCN)C(=O)NCC(=O)N[C@@H](CCC(=O)O)C(=O)O)[C@@H](C)CC	.	.	-	-	.	-
O=C1C(Cl)=C(NCC2CCCO2)C(=O)N1c1ccccc1 (stereo not drawn)	.	?	.	-[10 µM]	?	-
Cc1ccc(CN=Cc2[nH]c3ccc(Br)c(Cl)c3c2O)cc1	28µM	-	8.9µM	-	-	0.4µM
COc1cc(C2CC(=O)Oc3cc(C)cc(C)c32)cc(OC)c1OC (stereo not drawn)	-	.	-	-	.	-
O=C(NCc1ccc2c(c1)OCO2)c1ccc(N2CCCCCC2)c([N+](=O)[O-])c1	14µM	-	-	-[10 µM]	-	10µM
CN(C)S(=O)(=O)c1cc(S(=O)(=O)N(C)C)c(Cl)cc1N	-	-	-	-	-	13µM
CC(C)Sc1nnc(NC(=O)C2CC2)s1	-	-	-	-	-	0.05µM
CCOC(=O)c1c(NC(=O)c2cc(-c3ccc(Cl)s3)nc3ccccc23)sc(C(N)=O)c1C	-	-	-	-[10 µM]	-	-
O=c1/c(=C/c2ccccn2)sc2nc3ccccc3n12	-	?	-	-	-	-

High-throughput results from PubChem BioAssay.
